# Rab9 promoter act – activates the Rab9 promoter | 320,000 tested, 2.8% active | Potency, µM (titrated, usually from 9.22 µM), without a hit: at the top dose activation, negative = inhibition, actives largely listed as activators | Huh7 Rab9 promoter-luciferase reporter, luminescence, 24 h | AID 485297; note: % of control where 0% means no effect; nearly all actives have a fitted effect of over 60% in size
#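 Huh7 reporter line, Rab9 promoter upstream of luciferase. Compound exposure 24 h at 37 °C in reduced-serum medium with 10% FBS. Read-out: luminescence.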
# FLuc counter – inhibits or activates purified firefly luciferase, miR-21 counter-screen | P08659 | purified FLuc, Km substrates, luminescence inhibition | Potency, µM (series often up to 57.5 µM), for the others: top-dose activity change, negative = inhibition, hits mostly inhibitors | 360,000 tested, 6.9% active | AID 588342;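 note: plate controls were vehicle for no effect and reference inhibitor for full effect; nearly all actives have a fitted effect of over 55% in size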
# Target sequence (P08659 whole entry, looked up): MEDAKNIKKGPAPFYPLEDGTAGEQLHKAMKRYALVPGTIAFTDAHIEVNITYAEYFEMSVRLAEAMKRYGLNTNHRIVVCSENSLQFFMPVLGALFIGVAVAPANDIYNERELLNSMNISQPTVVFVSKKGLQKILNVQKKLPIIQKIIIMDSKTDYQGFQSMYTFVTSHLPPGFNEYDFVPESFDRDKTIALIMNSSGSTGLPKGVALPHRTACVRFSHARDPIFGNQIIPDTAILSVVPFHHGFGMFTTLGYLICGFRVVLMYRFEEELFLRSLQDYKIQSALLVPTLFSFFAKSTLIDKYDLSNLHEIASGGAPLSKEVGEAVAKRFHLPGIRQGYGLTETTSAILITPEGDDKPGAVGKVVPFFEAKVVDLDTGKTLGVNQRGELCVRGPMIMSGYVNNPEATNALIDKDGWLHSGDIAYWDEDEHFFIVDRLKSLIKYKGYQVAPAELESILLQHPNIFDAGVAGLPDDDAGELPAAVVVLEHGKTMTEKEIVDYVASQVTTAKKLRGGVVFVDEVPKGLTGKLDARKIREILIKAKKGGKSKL
#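 Purified P. pyralis luciferase (10nM final) with 10uM D-luciferin and 10uM ATP (Km levels) in 50mM Tris acetate pH 7.5, 10mM Mg acetate, 0.01% Tween-20, 0.05% BSA; qHTS 6-point titration, ~60 µM downward; luminescence read.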
# NPC1 promoter act – activates the NPC1 promoter. Potency, µM (top dose mostly 9.22 µM), for inactives: top-dose activation, hits mostly activators. Huh7 NPC1 promoter luciferase reporter, 24 h. 320,000 tested, 2.4% active; note: % of control where 0% means no effect; nearly all actives have a fitted effect of over 60% in size
#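 Luminescence from an NPC1 promoter-driven luciferase reporter in stably transfected Huh7 cells was measured after 24 h compound treatment at 37 °C, followed by 10 min ambient incubation with luciferase detection reagent.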
# ELG1 genotoxic – induces genotoxicity in HEK293T cells with luciferase-tagged ELG1. HEK293T ELG1-luciferase reporter, luminescence, 16 h. Potency, µM (titrated, usually from 46 µM), for the others: at the highest dose activity change, positive = activation, hits mostly activators. 330,000 tested, 1.3% active. AID 504466; note: % of control where 0% means no effect; nearly all actives have a fitted effect of over 60% in size
#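 Quantitative HTS format in 1536-well plates. HEK293T ELG1-luciferase reporter cells receive test compound and are incubated 16 hr at 37 °C, 5% CO2; ONE-Glo added, 30 min room temperature, then luminescence read.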
# SMN2 splice enh – enhancers of SMN2 splice variant expression; HEK293 SMN2-luciferase splicing reporter, luminescence, 30-36 h; Potency, µM (doses to about 46.1 µM), without a hit: top-dose activity change, positive = activation, hits mostly activators; 210,000 tested, 2.8% active; note: % of control where 0% means no effect; nearly all actives have a fitted effect of over 55% in size
#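 HEK293 cells carry an SMN2 […]–luciferase reporter in which exon 7 inclusion puts luciferase in frame. Cells were plated 10-12 h before compound addition, then incubated 30-36 h at 37C. ONE-Glo luminescence was read; sodium butyrate at 4.5 mM final served as control.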
# * marks the source's active call; other numbers are inactive results; ? = inconclusive; nt = no result shown; [ ] = remark or other dose. Hits are enriched below; roughly 7.4% of the tested compounds scored in any of these assays. Calls come from the whole dose curve; as a rule, active = well fitted curve in the direction sought with a large enough effect; inconclusive = small, poorly fitted or top-dose-only effect, or another doubt; inactive = no such curve, though single readings can be large; an effect the other way counts as inactive or inconclusive. Potency is the fitted concentration of half-maximal effect.
SMILES,Rab9 promoter act,FLuc counter,NPC1 promoter act,ELG1 genotoxic,SMN2 splice enh
Cc1ccc(C2=C/C(=C/c3cccs3)C(=O)O2)cc1,-0.3%,0.379µM*,2.2%,3.8%,-16.3%[1.84 µM]
CCOC(=O)c1sc(NC(=O)c2cc3ccccc3o2)nc1C,-17.0%,2.39µM*,-42.1%,14.0%,11.2µM*
O=C(CN1C(=O)CCC1=O)Nc1nc(-c2nc3ccccc3s2)cs1,2.82µM*,10.7µM*,?,?,12.6µM*
Oc1ccccc1-c1nnc2n1CCCCC2,0.4%,-2.5%,-0.5%,-2.1%,nt
CO/N=C/c1ccc(Oc2ccc(C)cc2)nc1,20.3%,16.9µM*,17.6%,15.1%,-7.1%
Cc1ccc([N+](=O)[O-])cc1NC(=S)NC(=O)c1cccnc1,-4.6%,-2.1%,-5.5%,-2.6%,9.0%
CC(=O)Nc1cccc(/C(C)=N/NS(=O)(=O)c2ccccc2)c1,-3.8%,2.0%,-3.9%,0.9%,20.0%
O=C(NCCc1ccc(F)cc1)C(=O)NCC(c1cccs1)S(=O)(=O)c1ccc(Cl)cc1 (centres undefined),nt,-4.1%,nt,nt,nt
Cc1ccc(Cl)cc1-n1ncc2c(Nc3ccc4c(c3)OCCO4)ncnc21,nt,10.7µM*,nt,nt,nt
Cc1ccc(N2C(=O)c3n[nH]c(C)c3C2c2ccc(Cl)cc2)cc1 (centres undefined),nt,9.53µM*,nt,nt,?
Clc1cccc(N/N=C/c2ccc(N3CCOCC3)s2)c1,20.7%,9.53µM*,-0.8%,-9.4%,-5.4%
COc1ccccc1/C=N/NC(=O)c1cccc2ccccc12,-2.8%,-2.3%,-1.5%,-2.3%,nt
O=C(CCn1ccnc1)Nc1cc(Cl)ccc1O,6.6%,1.3%,-1.3%,-1.0%,nt
C/C(=N\NC(=O)c1ccncc1)c1cccc(NC(=O)c2ccc(Cl)s2)c1,1.2%,19µM*,23.6%,-1.3%,nt
Cc1cc(C)cc(Nc2ncc3c(n2)CCCC3=O)c1,3.98µM*,3.38µM*,3.98µM*,?,2.51µM*
Cc1cc(C)c(-c2csc(NC(=O)C3=COCCO3)n2)c(C)c1,-5.4%,-0.8%,-2.0%,?,nt
CCc1nnc(NS(=O)(=O)c2ccc(NC(=O)c3ccc(Cl)cc3)cc2)s1,-0.8%,19µM*,-1.4%,-6.4%,-12.2%
O=c1sc(N2CCN(c3ccc(F)cc3)CC2)nc2ccsc12,?,8.49µM*,?,?,?
COc1ccc(-c2cc3c(nn2)-c2ccccc2C3=O)cc1,0.1µM*,0.169µM*,?,-7.7%,1.12µM*
COc1ccc(-c2csc(-n3cccn3)n2)cc1,1.41µM*,3.79µM*,2.51µM*,?,nt
CCOc1cc(/C=C(\C#N)C(=O)Nc2ccc(C)cc2)ccc1OCc1cc(=O)n2nc(CC)sc2n1,nt,-1.6%,nt,nt,10.0%
Cc1cc(C(=O)N2CCCC(C(=O)c3ccc(Cl)cc3C)C2)no1 (centres undefined),6.3%,-0.8%,-3.7%,-10.1%,nt
COc1c(O)cc2oc3cc(O)c(CC=C(C)C)c(O)c3c(=O)c2c1CC=C(C)C,nt,nt,nt,nt,-8.4%
CC(=O)Nc1cccc(-c2nnc(SCC(=O)c3cc([N+](=O)[O-])ccc3Br)o2)c1,nt,-14.0%,nt,nt,4.1%
CN(Cc1nc(-c2ccccn2)no1)S(=O)(=O)c1ccc(Br)cc1,-2.2%,-0.7%,-0.9%,6.0%,-19.0%
SMILES,Rab9 promoter act,FLuc counter,NPC1 promoter act,ELG1 genotoxic,SMN2 splice enh
Cc1cc(C)c2c(n1)sc1c(=O)n(Cc3ccc(F)cc3)cnc12,-0.4%,2.3%,-2.9%,8.5%,nt
CCOC(=O)NN1C(=O)c2ccccc2NC1c1cccs1 (centres undefined),-3.4%,-1.9%,-2.0%,1.0%,nt
COc1cccc(-c2cc(C(=O)NCc3cccs3)no2)c1,3.16µM*,4.78µM*,3.16µM*,23.1µM*,nt
Cc1cccc(C(=O)NNC(=O)c2ccc(Cl)cc2)c1O,?,10.7µM*,?,9.2µM*,15.8µM*
Cc1ccc(NC(=O)c2ccc(Br)o2)cc1S(=O)(=O)N(C)C,?,13.5µM*,?,4.3%,?
CCOC(=O)c1noc2ncnc(Nc3ccc(F)cc3F)c12,nt,-5.6%,nt,nt,nt
COc1ccccc1/C=N\N=C(\N)c1ccccn1,2.24µM*,6.75µM*,?,?,15.8µM*
Cc1ccc(N2CS(=O)(=O)/C(=C/N(C)C)C2=O)cc1,1.26µM*,12µM*,2µM*,?,12.6µM*
Cc1ccc(S(=O)(=O)N(CC(=O)Nc2cccnc2)c2cc(Cl)ccc2C)cc1,nt,-8.3%,nt,nt,-36.2%
Cc1ccc(C2NC(=O)c3c(sc4c3CCN(C)C4)N2)s1 (centres undefined),?,12µM*,?,3.2%,-15.1%
COc1ccc(NC(=O)CN(C)C(=O)c2cc(-c3ccc(OC)cc3)nc3ccccc23)cc1,12.8%,8.49µM*,10.3%,-27.0%,nt
O=C(/C=C/c1ccco1)Nc1nc(-c2ccccn2)cs1,?,21.3µM*,?,-0.4%,?
COc1cccc(/C=N/Nc2nc3ccccc3n3cnnc23)c1,-6.8%,-5.9%,-1.2%,-1.2%,-5.6%
CCOC(=O)c1c(C)nc(C)c2c(=O)oc3ccccc3c12,22.6%,16.9µM*,-3.1%,-11.0%,13.7%
Cc1nc2c(ccc3nc(NC(=O)c4ccc(S(=O)(=O)N(C)C)cc4)sc32)s1,2.1%,2.69µM*,-2.9%,2.4%,18.8%
Cc1c(C(=O)N2CCOCC2)c(S(=O)(=O)Nc2ccccc2)c(C)n1C,1.0%,3.0%,2.2%,0.9%,nt
CC(C)Oc1ccc(C2CC(=O)N(c3cccc(C(=O)O)c3)C2=O)cc1 (centres undefined),2.6%,16.9µM*,27.6%,?,19.2%
Cc1ccc2c(c1)cc(C(=O)NCc1ccccc1C)n2C,nt,1.1%,nt,nt,nt
CCOC(=O)c1c(C)[nH]c(C(=O)COc2ccc3ccc(=O)oc3c2)c1C,nt,nt,nt,-0.7%,nt
COc1ccc(NC(=O)CSc2nnc(-c3nonc3NC(C)=O)n2C)cc1Cl,nt,-5.7%,nt,nt,nt
O=C(Nc1ccc2c(c1)OCO2)c1ccc(Br)o1,2.82µM*,23.9µM*,2.51µM*,18.4µM*,11.2µM*
CC(C)n1cc(NC(=O)COc2ccccc2Cl)cn1,5.2%,-4.3%,-4.0%,3.0%,nt
O=c1c2ccccc2sc2ccc(Cl)cc12,21.0%,?,25.6%,11.4%,28.7%
Cc1cc(C)c2c(=O)c3c(oc2c1)C(=O)N(Cc1ccco1)C3c1ccccc1F (centres undefined),nt,-2.4%,nt,nt,-1.7%
Cc1ccc(-c2nc3ccccc3s2)cc1NC(=O)c1cc(-n2cnnc2)ccc1Cl,4.8%,1.51µM*,-29.0%,?,4.1%
CCC(=O)N1CCN(c2ccccc2NC(=O)COc2ccccc2Cl)CC1,-8.6%,-12.6%,1.3%,-18.6%,-17.3%
Cc1nc(NC(N)=S)sc1C(=O)Nc1ccccc1,2.1%,-17.2%,-1.6%,0.9%,-11.1%
Cc1ccsc1-c1ccnc(-n2cccc2)n1,12.2%,?,3.6%,-0.3%,-13.2%
N/C(=N\OC(=O)c1ccccc1Cl)c1ccc(Cl)cc1,?,1.35µM*,19.8%,2.59µM*,15.8µM*
Cc1cc(Cl)ccc1OCC(=O)N1CCCCC1,27.6%,16.9µM*,?,20.6µM*,?

# High-throughput results: PubChem, National Center for Advancing Translational Sciences (NCATS)
